# Test results taken from the supplement of paper PMC10646978.
# ± gives the standard deviation.
# Tests used:
# Conditions in all cases: modulator concentration 10 µM
# [1] = tested on: RAW-Dual (murine macrophage reporter line); assay: NF-kB reporter (SEAP) activity fold change vs agonist alone; higher = enhanced NF-kB activity
# Summary of the method: (§1)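 RAW-Dual murine macrophage reporter cells were plated at 50 000 per well in 384-well plates, pin-transferred compound to 10 μM final, and pre-incubated for 1 hour at 37 °C before a PRR agonist was added and the cells incubated overnight. NF-κB activity was read from supernatant SEAP with QUANTI-Blue at 620 nm absorbance, and IRF activity from Lucia luciferase with QUANTI-Luc by luminescence. Each signal was expressed as fold change by dividing by the mean agonist-only control on the same plate. Two replicate plates were averaged, with errors obtained by propagation.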
# [2] = tested on: RAW-Dual (murine macrophage reporter line); assay: IRF reporter (Lucia luciferase) activity fold change vs agonist alone; higher = enhanced IRF activity
# Summary of the method: as §1
# [3] = tested on: RAW-Dual (murine macrophage reporter line); assay: viability score (confluency relative to resting cells, overnight) (fraction); higher = more viable, active = viable (0.7 or more)
# Summary of the method: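 Compound was added at a final 10 μM to RAW-Dual macrophages in 384-well plates and left overnight. Confluency was imaged with IncuCyte, and two masks were generated in IncuCyte software over all imaged wells. Each viability score is confluency relative to resting cells, and a compound met the cutoff only when both masks were above 70% of resting cells.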
# [4] = agonist: CpG ODN 1826 0.5 ug/mL
SMILES,"NF-kB reporter [1, 4]",NF-kB reporter ([1]; agonist: LPS 0.1 ug/mL),NF-kB reporter ([1]; agonist: MPLA […]),IRF reporter ([2]; agonist: 3'3'-cGAMP 10 ug/mL),IRF reporter ([2]; agonist: LPS 0.1 ug/mL),IRF reporter ([2]; agonist: MPLA […]),viability score [3]
CCOc1ccc(C=NNc2nc(C)cs2)c(O)c1,0.949 ± 0.087,0.965 ± 0.13,1.03 ± 0.073,0.624 ± 0.024,0.988 ± 0.069,0.981 ± 0.15,0.999 (active)
Cn1cnc2cc(NCc3ccc(Br)cc3)ccc21,0.882 ± 0.14,0.762 ± 0.076,0.984 ± 0.1,0.805 ± 0.045,1.06 ± 0.21,1.13 ± 0.25,0.984 (active)
Cc1cc(OCC(O)Cn2cnc3ccccc32)ccc1Cl (centres undefined),1.05 ± 0.06,1.1 ± 0.084,1.14 ± 0.082,0.913 ± 0.035,0.9 ± 0.086,0.685 ± 0.12,0.906 (active)
CCCS(=O)c1ccc2nc(NC(=O)OC)[nH]c2c1 (centres undefined),1.04 ± 0.15,0.998 ± 0.1,1.05 ± 0.037,0.971 ± 0.058,0.927 ± 0.037,0.917 ± 0.11,0.998 (active)
Oc1c(Cl)cc(Cl)cc1Sc1cc(Cl)cc(Cl)c1O,1.18 ± 0.11,0.917 ± 0.061,3.21 ± 0.07,0.564 ± 0.031,1.03 ± 0.16,1.1 ± 0.21,0.441 (inactive)
COc1cc(C(=O)NCCCCc2ccccc2)cc(OC)c1OC,1.09 ± 0.095,1.04 ± 0.068,0.994 ± 0.034,0.906 ± 0.14,0.993 ± 0.068,0.983 ± 0.14,0.995 (active)
NS(=O)(=O)C#Cc1ccccc1,0.0641 ± 0.011,0.0588 ± 0.0047,0.159 ± 0.013,0.0153 ± 0.0016,0.0325 ± 0.0031,0.0392 ± 0.0098,0.7 (active)
CCOC(=O)C1=C(N)OC(C)=C(C(=O)OC)C1c1cccnc1 (centres undefined),1.16 ± 0.085,1.11 ± 0.081,1.16 ± 0.074,1.21 ± 0.04,1.12 ± 0.12,1.09 ± 0.095,0.988 (active)
O=C(Nc1nccs1)c1ccc2c(c1)C(=O)N(CC1CCCO1)C2=O (centres undefined),1.12 ± 0.11,0.919 ± 0.088,0.975 ± 0.028,0.997 ± 0.037,1.04 ± 0.054,1.14 ± 0.13,0.997 (active)
CC(Cc1ccc(O)c(O)c1)C(C)Cc1ccc(O)c(O)c1 (centres undefined),1.16 ± 0.31,0.645 ± 0.057,1.31 ± 0.094,0.0338 ± 0.0028,0.509 ± 0.062,0.544 ± 0.055,0.618 (inactive)
CCC(=O)c1c(O)cc(O)cc1O,1.03 ± 0.083,1.1 ± 0.055,1.04 ± 0.055,0.922 ± 0.056,0.946 ± 0.081,0.84 ± 0.071,0.999 (active)
O=C(CN1CCCCC1)NN=Cc1ccccc1OCc1ccccc1,0.948 ± 0.08,1.01 ± 0.1,0.927 ± 0.04,0.99 ± 0.1,1.02 ± 0.082,1.14 ± 0.18,0.995 (active)
CC(=O)Oc1ccc2c(c1)c(C(C)=O)c(C)n2C,0.859 ± 0.071,0.972 ± 0.1,0.963 ± 0.091,0.783 ± 0.028,1.13 ± 0.15,1.27 ± 0.25,1.02 (active)
CNS(=O)(=O)C[C@H]1CC[C@H](N(C)c2ncnc3[nH]ccc23)CC1.O=C(O)/C=C\C(=O)O,0.179 ± 0.044,0.0999 ± 0.005,0.414 ± 0.033,0.0771 ± 0.0033,0.269 ± 0.029,0.376 ± 0.056,0.997 (active)
COc1cc(=O)n(C)cc1C(=O)Nc1cccnc1,1.06 ± 0.065,0.817 ± 0.13,1.06 ± 0.065,0.943 ± 0.064,0.899 ± 0.17,0.915 ± 0.25,0.967 (active)
COc1ccc(-c2cc(CNC(=O)C3CCC3)no2)cc1,1.15 ± 0.075,1.02 ± 0.1,0.934 ± 0.034,0.877 ± 0.052,1.06 ± 0.086,0.986 ± 0.23,0.995 (active)
CC(C)(C)N1CC(c2nc3ccccc3n2Cc2c(F)cccc2Cl)CC1=O (centres undefined),1.28 ± 0.094,1.1 ± 0.088,0.901 ± 0.041,1.2 ± 0.06,1.15 ± 0.1,1.28 ± 0.19,0.974 (active)
CC(C(=O)O)c1ccc2c(c1)[nH]c1ccc(Cl)cc12 (centres undefined),0.96 ± 0.15,1.13 ± 0.24,0.879 ± 0.064,0.937 ± 0.054,1.19 ± 0.2,1.05 ± 0.16,1 (active)
COC(=O)C1=CN(CC2CCCO2)C=C(C(=O)OC)C1c1ccc(Cl)cc1 (centres undefined),0.999 ± 0.19,0.992 ± 0.11,1.44 ± 0.54,0.94 ± 0.025,1.04 ± 0.13,1.07 ± 0.11,1 (active)
CCN(CC)C(=O)C(=Cc1ccc(Br)cc1)NC(=O)c1ccccc1OC,1.06 ± 0.084,1.09 ± 0.11,1.09 ± 0.075,1.14 ± 0.028,1.61 ± 0.25,1.28 ± 0.12,1.01 (active)
CCS(=O)(=O)O.COC(=O)c1ccc2c(c1)NC(=O)/C2=C(\Nc1ccc(N(C)C(=O)CN2CCN(C)CC2)cc1)c1ccccc1,0.115 ± 0.027,0.886 ± 0.044,2.23 ± 0.18,0.036 ± 0.002,0.177 ± 0.025,0.241 ± 0.028,0.839 (active)
CC(=O)NC(NC(C)=O)c1cccc([N+](=O)[O-])c1,1.15 ± 0.12,1 ± 0.13,0.998 ± 0.039,0.968 ± 0.043,0.99 ± 0.085,1.05 ± 0.12,0.995 (active)
CC(=O)c1cc(Cl)ccc1OC(=O)c1ccccc1Cl,0.767 ± 0.07,0.803 ± 0.051,0.757 ± 0.062,0.543 ± 0.025,1.63 ± 0.12,1.8 ± 0.24,0.987 (active)
O=C(O)C(=O)O.c1ccc(SCCc2ccncc2)cc1,1.06 ± 0.12,1.04 ± 0.076,1 ± 0.056,1.05 ± 0.24,1.07 ± 0.09,1.19 ± 0.17,1 (active)
NC(=O)N1CCC(CC(=O)N2CCC([C@H]3c4ncc(Br)cc4CCc4cc(Cl)cc(Br)c43)CC2)CC1,0.342 ± 0.047,0.434 ± 0.12,0.615 ± 0.19,0.325 ± 0.012,0.889 ± 0.23,1.2 ± 0.17,0.0582 (inactive)
O=C(Nc1nc(CC(=O)N2CCc3ccccc3C2)cs1)c1ccc(Cl)cc1,1.05 ± 0.054,1.13 ± 0.09,0.845 ± 0.047,1.01 ± 0.056,1.16 ± 0.11,1.21 ± 0.15,1.01 (active)
OCCN(CCO)CC(O)Cn1c2ccc(Cl)cc2c2cc(Cl)ccc21 (centres undefined),0.232 ± 0.013,0.503 ± 0.042,0.407 ± 0.024,0.695 ± 0.032,2.78 ± 0.18,1.52 ± 0.18,0.0946 (inactive)
